Assay results from PMC7862700, “An all-to-all approach to the identification of sequence-specific readers for epigenetic DNA modifications on cytosine”.

Legend:
Test in all cases: DAPPL (digital affinity profiling via proximity ligation, sequencing); 10 mM Tris-HCl pH 7.5, 50 mM NaCl, 1 mM DTT, 4% glycerol, room temperature, 30 min; GST-TFs on glutathione beads, 16-mer random dsDNA library, 0.1% formaldehyde crosslink after washing; high values mean tight binding
FLI1 = target: T1, FLI1 (Homo sapiens, UniProt Q01543 1-452); details: protein: recombinant; tags: N-terminal GST; dsDNA, one strand shown
T1 sequence: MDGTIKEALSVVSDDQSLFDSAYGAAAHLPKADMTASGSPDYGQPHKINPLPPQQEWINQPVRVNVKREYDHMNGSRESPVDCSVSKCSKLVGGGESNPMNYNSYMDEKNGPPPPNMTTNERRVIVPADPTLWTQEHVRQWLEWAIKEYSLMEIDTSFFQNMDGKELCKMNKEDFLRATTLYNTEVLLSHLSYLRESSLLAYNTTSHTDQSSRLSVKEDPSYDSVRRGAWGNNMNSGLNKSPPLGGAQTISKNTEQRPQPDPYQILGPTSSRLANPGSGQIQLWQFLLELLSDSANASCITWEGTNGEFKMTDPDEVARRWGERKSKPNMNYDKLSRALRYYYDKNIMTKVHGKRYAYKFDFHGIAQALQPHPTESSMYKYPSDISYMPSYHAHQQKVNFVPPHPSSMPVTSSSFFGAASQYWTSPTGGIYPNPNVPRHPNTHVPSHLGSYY
Summary of the method: (§1)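 A tag-only sample was pooled with DNA-barcoded human transcription factors that had been expressed in yeast as GST fusions and captured on glutathione beads. The pools were incubated for 30 min at room temperature with 200 nmole of a random double-stranded 16-mer DNA library in Tris/NaCl/DTT/glycerol buffer, then washed, crosslinked with 0.1% formaldehyde, proximity-ligated (BsaI/T4 ligase, 1 h, 37 °C), PCR-amplified and sequenced on an Illumina NextSeq500. Binding signal is each hexamer's read frequency for a factor divided by its frequency for the tag-only sample.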

ELK1 = target: T2, ELK1 (Homo sapiens, UniProt P19419 1-428); details: protein: recombinant; tags: N-terminal GST; dsDNA, one strand shown
T2 sequence: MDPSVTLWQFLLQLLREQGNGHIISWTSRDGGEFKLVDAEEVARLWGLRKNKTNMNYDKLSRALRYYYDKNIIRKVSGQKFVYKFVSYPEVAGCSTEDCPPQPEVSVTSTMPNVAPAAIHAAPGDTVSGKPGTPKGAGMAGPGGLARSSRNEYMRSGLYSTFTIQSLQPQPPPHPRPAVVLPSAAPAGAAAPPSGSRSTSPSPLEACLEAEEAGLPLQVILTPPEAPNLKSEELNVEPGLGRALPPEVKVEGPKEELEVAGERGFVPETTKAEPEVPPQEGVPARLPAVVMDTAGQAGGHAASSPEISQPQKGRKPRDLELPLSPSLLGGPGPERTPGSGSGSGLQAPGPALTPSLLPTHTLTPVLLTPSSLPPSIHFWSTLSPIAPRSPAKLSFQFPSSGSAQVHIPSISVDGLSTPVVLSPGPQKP
Summary of the method: as §1

GABPA = target: T3, GABPA (Homo sapiens, UniProt Q06546 1-454); details: protein: recombinant; tags: N-terminal GST; dsDNA, one strand shown
T3 sequence: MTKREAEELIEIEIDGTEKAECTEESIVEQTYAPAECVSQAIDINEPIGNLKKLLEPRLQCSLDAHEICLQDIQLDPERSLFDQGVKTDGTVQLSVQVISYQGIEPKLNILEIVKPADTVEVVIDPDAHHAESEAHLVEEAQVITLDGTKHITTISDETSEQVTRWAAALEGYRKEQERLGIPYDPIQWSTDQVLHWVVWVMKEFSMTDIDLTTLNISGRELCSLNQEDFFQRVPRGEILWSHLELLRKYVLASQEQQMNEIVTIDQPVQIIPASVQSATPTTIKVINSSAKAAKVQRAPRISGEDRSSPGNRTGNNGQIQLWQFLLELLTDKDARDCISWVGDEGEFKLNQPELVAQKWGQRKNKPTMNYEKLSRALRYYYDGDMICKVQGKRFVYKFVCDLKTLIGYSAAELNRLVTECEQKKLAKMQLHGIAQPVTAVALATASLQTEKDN
Summary of the method: as §1

ERG = target: T4, ERG (Homo sapiens, UniProt P11308 1-479); details: protein: recombinant; tags: N-terminal GST; dsDNA, one strand shown
T4 sequence: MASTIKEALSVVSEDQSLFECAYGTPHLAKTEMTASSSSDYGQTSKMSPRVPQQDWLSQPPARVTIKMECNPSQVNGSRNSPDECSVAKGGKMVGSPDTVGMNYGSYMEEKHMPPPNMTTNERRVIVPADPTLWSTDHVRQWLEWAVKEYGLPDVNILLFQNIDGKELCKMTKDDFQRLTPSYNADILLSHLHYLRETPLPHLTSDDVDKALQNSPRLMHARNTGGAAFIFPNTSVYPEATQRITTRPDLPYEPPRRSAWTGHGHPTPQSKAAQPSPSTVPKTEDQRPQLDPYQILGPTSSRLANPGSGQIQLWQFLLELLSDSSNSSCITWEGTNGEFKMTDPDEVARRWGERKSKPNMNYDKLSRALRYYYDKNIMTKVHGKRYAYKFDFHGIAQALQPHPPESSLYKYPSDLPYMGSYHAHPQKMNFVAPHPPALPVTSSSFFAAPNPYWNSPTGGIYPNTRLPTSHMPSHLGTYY
Summary of the method: as §1

ELF1 = ELF1 (Homo sapiens, UniProt P32519 1-619); details: protein: recombinant; tags: N-terminal GST; dsDNA, one strand shown
Summary of the method: as §1

EHF = target: T5, EHF (Homo sapiens, UniProt Q9NZC4 1-300); details: protein: recombinant; tags: N-terminal GST; dsDNA, one strand shown
T5 sequence: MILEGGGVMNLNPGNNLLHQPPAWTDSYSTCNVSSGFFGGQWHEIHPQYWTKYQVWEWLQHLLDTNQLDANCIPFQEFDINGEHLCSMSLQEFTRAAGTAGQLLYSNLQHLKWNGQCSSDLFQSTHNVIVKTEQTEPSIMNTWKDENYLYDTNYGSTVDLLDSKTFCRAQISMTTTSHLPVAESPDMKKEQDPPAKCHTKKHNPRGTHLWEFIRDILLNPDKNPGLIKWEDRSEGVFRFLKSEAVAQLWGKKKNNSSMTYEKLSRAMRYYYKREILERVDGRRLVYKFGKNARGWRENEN
Summary of the method: as §1

SPI1 = SPI1 (Homo sapiens, UniProt P17947 1-270); details: protein: recombinant; tags: N-terminal GST; dsDNA, one strand shown
Summary of the method: as §1

SPIB = SPIB (Homo sapiens, UniProt Q01892 1-262); details: protein: recombinant; tags: N-terminal GST; dsDNA, one strand shown
Summary of the method: as §1

ELK3 = target: T6, ELK3 (Homo sapiens, UniProt P41970 1-407); details: protein: recombinant; tags: N-terminal GST; dsDNA, one strand shown
T6 sequence: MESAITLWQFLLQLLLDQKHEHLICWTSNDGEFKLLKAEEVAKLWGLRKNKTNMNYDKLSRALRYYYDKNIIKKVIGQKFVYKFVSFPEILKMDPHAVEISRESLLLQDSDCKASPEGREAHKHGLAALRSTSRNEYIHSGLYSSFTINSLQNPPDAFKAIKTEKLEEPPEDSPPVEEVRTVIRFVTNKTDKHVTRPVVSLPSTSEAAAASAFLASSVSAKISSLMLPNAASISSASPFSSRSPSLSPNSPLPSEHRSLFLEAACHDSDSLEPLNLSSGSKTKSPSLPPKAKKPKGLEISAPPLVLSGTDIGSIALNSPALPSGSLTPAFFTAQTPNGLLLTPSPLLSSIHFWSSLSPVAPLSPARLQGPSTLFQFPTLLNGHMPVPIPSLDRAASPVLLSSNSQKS
Summary of the method: as §1

FEV = target: T7, FEV (Homo sapiens, UniProt Q99581 1-238); details: protein: recombinant; tags: N-terminal GST; dsDNA, one strand shown
T7 sequence: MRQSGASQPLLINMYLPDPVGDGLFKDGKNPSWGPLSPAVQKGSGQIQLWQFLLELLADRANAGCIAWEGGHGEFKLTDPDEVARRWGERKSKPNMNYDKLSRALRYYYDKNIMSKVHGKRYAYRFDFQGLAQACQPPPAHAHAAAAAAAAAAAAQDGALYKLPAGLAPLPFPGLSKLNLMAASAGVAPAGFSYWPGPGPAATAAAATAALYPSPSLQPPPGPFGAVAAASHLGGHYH
Summary of the method: as §1

ETV5 = ETV5 (Homo sapiens, UniProt P41161 1-510); details: protein: recombinant; tags: N-terminal GST; dsDNA, one strand shown
Summary of the method: as §1

HSF1 = HSF1 (Homo sapiens, UniProt Q00613 1-529); details: protein: recombinant; tags: N-terminal GST; chain copies: 3; dsDNA, one strand shown
Summary of the method: as §1

SPIC = target: T8, SPIC (Homo sapiens, UniProt Q8N5J4 1-248); details: protein: recombinant; tags: N-terminal GST; dsDNA, one strand shown
T8 sequence: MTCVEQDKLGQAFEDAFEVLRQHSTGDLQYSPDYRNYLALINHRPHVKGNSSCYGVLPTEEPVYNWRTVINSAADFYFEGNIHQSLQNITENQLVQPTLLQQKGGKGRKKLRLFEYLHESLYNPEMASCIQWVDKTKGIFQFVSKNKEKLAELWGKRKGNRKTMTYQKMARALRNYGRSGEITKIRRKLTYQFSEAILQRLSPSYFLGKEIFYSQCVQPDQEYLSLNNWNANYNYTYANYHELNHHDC
Summary of the method: as §1

ELF4 = ELF4 (Homo sapiens, UniProt Q99607 1-663); details: protein: recombinant; tags: N-terminal GST; dsDNA, one strand shown
Summary of the method: as §1

ELK4 = target: T9, ELK4 (Homo sapiens, UniProt P28324-2 1-405); details: protein: recombinant; tags: N-terminal GST; dsDNA, one strand shown
T9 sequence: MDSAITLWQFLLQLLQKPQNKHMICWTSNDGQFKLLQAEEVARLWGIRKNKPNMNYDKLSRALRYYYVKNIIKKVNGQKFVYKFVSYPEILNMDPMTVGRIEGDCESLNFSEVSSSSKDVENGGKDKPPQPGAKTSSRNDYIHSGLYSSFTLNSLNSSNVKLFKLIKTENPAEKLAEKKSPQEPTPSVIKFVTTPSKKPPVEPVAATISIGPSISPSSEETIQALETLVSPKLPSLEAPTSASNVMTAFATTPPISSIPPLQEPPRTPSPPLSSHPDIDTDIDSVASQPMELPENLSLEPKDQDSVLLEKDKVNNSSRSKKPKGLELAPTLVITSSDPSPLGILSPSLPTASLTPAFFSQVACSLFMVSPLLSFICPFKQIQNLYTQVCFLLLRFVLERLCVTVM
Summary of the method: as §1

ETV2 = target: T10, ETV2 (Homo sapiens, UniProt O00321 1-342); details: protein: recombinant; tags: N-terminal GST; dsDNA, one strand shown
T10 sequence: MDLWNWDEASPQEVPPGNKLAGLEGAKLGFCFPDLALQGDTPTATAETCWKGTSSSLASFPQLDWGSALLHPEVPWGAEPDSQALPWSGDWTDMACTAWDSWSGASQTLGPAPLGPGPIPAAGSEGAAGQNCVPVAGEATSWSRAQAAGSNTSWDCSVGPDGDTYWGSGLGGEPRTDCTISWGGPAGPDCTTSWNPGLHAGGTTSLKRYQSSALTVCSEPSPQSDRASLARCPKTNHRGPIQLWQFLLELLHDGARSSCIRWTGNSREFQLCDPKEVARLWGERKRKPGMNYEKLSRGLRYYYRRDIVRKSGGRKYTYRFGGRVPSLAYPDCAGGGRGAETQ
Summary of the method: as §1

ELF3 = target: T11, ELF3 (Homo sapiens, UniProt P78545 1-371); details: protein: recombinant; tags: N-terminal GST; dsDNA, one strand shown
T11 sequence: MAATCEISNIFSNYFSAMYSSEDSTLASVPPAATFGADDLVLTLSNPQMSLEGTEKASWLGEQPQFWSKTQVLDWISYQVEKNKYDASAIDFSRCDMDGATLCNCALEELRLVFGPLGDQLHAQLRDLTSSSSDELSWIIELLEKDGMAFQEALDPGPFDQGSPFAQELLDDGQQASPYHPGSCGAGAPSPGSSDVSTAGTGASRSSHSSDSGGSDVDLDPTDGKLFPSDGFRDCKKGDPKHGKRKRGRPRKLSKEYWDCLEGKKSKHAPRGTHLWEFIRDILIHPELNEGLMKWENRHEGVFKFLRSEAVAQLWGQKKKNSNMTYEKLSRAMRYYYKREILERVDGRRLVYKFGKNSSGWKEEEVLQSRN
Summary of the method: as §1

CRX = CRX (Homo sapiens, UniProt O43186 1-299); details: protein: recombinant; tags: N-terminal GST; dsDNA, one strand shown
Summary of the method: as §1

ETV1 = ETV1 (Homo sapiens, UniProt P50549 1-477); details: protein: recombinant; tags: N-terminal GST; dsDNA, one strand shown
Summary of the method: as §1

Chain of HSF1 (Q00613 whole entry): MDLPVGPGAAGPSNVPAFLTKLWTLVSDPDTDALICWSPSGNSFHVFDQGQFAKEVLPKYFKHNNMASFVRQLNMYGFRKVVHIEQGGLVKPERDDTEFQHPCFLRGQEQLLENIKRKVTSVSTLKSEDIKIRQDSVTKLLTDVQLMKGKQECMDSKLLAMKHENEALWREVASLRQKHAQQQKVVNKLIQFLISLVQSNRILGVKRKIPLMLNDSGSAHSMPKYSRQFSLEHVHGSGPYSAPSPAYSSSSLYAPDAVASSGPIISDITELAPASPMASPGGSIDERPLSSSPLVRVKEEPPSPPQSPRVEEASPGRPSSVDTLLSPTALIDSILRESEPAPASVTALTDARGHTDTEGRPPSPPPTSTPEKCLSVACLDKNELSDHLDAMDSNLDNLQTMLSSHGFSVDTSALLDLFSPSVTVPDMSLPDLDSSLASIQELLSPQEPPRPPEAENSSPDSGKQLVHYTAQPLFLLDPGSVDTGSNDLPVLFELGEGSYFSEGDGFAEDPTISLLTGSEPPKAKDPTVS
Chain of ETV1 (P50549 whole entry): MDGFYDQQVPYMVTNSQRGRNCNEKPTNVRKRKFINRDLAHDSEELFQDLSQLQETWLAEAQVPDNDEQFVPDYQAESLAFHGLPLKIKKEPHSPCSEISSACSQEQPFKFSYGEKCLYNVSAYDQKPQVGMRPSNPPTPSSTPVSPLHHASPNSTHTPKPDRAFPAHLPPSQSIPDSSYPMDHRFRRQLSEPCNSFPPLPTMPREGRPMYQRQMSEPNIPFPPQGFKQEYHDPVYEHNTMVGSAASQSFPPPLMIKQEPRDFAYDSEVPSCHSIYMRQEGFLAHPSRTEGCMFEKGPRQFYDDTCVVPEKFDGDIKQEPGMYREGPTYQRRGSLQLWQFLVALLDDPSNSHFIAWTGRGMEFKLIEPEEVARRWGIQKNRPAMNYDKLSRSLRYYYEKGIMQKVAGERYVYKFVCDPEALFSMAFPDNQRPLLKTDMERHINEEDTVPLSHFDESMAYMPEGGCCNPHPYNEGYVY
Chain of ETV5 (P41161 whole entry): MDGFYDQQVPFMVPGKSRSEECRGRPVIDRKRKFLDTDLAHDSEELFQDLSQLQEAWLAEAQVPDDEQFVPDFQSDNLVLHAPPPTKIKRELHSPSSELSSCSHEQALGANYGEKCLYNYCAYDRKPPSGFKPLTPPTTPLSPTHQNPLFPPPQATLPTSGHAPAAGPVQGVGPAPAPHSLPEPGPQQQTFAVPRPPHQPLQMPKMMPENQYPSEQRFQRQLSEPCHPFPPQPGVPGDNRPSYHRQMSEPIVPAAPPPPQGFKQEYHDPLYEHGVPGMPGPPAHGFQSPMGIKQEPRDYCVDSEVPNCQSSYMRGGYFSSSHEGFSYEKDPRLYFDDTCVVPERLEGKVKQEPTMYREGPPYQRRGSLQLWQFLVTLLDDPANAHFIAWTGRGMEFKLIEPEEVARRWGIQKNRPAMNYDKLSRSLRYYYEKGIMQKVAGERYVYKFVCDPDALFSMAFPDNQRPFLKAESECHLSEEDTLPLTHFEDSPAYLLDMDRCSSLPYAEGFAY
Chain of SPIB (Q01892 whole entry): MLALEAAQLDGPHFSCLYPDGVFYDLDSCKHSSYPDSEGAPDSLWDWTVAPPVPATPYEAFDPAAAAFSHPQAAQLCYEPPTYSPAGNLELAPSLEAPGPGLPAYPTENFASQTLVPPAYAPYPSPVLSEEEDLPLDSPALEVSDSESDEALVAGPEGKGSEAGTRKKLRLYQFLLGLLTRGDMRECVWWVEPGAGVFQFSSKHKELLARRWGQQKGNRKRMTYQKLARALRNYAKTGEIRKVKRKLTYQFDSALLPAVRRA
Chain of CRX (O43186 whole entry): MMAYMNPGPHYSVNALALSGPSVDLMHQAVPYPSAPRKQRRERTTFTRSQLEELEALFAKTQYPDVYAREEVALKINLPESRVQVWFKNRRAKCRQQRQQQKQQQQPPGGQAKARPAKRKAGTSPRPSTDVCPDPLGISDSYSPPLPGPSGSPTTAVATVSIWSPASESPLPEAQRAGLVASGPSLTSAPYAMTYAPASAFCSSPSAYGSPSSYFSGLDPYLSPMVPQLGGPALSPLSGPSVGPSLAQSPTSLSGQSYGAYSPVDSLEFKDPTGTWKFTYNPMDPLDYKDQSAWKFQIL
Chain of ELF4 (Q99607 whole entry): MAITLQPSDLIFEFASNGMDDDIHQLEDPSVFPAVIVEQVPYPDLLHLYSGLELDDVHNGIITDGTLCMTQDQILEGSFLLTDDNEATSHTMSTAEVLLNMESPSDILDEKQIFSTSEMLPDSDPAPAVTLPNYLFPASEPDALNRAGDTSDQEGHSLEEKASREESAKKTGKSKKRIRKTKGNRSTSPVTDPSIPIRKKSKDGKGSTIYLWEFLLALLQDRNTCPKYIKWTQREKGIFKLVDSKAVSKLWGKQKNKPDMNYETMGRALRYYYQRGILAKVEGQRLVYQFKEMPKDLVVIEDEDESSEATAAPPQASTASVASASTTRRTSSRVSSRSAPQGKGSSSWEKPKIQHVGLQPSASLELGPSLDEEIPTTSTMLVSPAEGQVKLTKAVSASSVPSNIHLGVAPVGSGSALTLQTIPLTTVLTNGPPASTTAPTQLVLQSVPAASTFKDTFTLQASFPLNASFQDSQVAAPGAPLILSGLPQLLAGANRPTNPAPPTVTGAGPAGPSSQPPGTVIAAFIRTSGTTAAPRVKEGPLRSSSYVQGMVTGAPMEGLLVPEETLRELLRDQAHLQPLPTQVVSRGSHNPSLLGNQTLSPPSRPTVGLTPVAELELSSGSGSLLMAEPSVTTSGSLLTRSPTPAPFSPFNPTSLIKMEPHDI
Chain of ELF1 (P32519 whole entry): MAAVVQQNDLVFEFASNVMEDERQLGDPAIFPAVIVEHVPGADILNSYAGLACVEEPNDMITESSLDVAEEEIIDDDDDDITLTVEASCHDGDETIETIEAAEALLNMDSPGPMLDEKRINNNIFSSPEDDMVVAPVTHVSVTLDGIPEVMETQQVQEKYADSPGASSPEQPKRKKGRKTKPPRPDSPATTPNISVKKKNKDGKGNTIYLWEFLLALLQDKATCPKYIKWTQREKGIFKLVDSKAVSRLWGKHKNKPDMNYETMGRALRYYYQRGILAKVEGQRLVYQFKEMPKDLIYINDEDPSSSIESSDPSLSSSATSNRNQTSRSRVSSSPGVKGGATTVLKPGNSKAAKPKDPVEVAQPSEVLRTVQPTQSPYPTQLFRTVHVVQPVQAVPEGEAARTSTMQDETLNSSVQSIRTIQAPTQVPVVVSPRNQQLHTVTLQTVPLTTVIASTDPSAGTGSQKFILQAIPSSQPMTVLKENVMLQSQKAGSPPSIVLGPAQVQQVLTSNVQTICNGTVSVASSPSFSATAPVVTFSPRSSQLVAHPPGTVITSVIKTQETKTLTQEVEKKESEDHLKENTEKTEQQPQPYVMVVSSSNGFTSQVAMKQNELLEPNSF

**Q.** What does the source list for ACATTC?
**A.** binding signal (FLI1): 1.41 fold enrichment (6-mer frequency, TF over GST control); binding signal (ELK1): 1.32 fold enrichment (6-mer frequency, TF over GST control); binding signal (GABPA): 1.31 fold enrichment (6-mer frequency, TF over GST control); binding signal (ERG): 1.23 fold enrichment (6-mer frequency, TF over GST control); binding signal (ELF1): 1.37 fold enrichment (6-mer frequency, TF over GST control); binding signal (EHF): 1.25 fold enrichment (6-mer frequency, TF over GST control); binding signal (SPI1): 1.24 fold enrichment (6-mer frequency, TF over GST control); binding signal (SPIB): 1.23 fold enrichment (6-mer frequency, TF over GST control); binding signal (ELK3): 1.35 fold enrichment (6-mer frequency, TF over GST control); binding signal (FEV): 1.21 fold enrichment (6-mer frequency, TF over GST control); binding signal (ETV5): 1.39 fold enrichment (6-mer frequency, TF over GST control); binding signal (HSF1): 2.56 fold enrichment (6-mer frequency, TF over GST control); binding signal (SPIC): 1.22 fold enrichment (6-mer frequency, TF over GST control); binding signal (ELF4): 1.32 fold enrichment (6-mer frequency, TF over GST control); binding signal (ELK4): 1.22 fold enrichment (6-mer frequency, TF over GST control); binding signal (ETV2): 1.23 fold enrichment (6-mer frequency, TF over GST control); binding signal (ELF3): 1.31 fold enrichment (6-mer frequency, TF over GST control); binding signal (CRX): 1.4 fold enrichment (6-mer frequency, TF over GST control); binding signal (ETV1): 1.29 fold enrichment (6-mer frequency, TF over GST control)
